# Results reported in ChEMBL document CHEMBL3988442, “University of Dundee, Small-Polar-MMV Screening Library” (2021).
# Target: AMP-activated protein kinase, AMPK (Homo sapiens) (UniProt P54646+O43741+P54619+Q9UGJ0+Q9Y478+Q13131+Q9UGI9)
# Experiment: AMP-dependent Kinase enzyme assay. An in vitro enzyme assay that detects ADP turnover that is directly proportional to AMPK activity. This uses naive AMPK that is activated during the assay with MK-8722
# Format: functional
# Parameters: scale not given: direction of the effect not stated beside the values
# Settings: 30 µM
row,Structure (SMILES),Percent Effect
1,CC(C)(C)SCCN1CC(=O)N2CC[C@@H](O)C[C@H]2C1=O,3.02%
2,CNC(=O)c1ccc(CN(C(C)C)C(C)C)o1,-7.38%
3,CCc1cc(N2CCC(NCc3ccc(C)o3)CC2)ncn1,6.83%
4,CCCc1ccc(CN2CCC3(CCC(=O)N(C(C)C(=O)O)C3)CC2)o1 (stereo not given),31.1%
5,Cc1nc(COC(=O)c2cccnc2C)no1,3.04%
6,COCC(C)NC(=O)c1sccc1-n1cnnn1 (stereo not given),15.6%
7,CCn1nc(C)c(CCN2CC3(CCOC3)CCC2=O)c1C (stereo not given),-1.79%
8,COc1cc(Cl)cc(CN2CCCC(N3CCOCC3)C2)c1OC (stereo not given),4.12%
9,CCc1cccc(C)c1NC(=O)NCCCN(CC)S(C)(=O)=O,22.2%
10,CS(=O)(=O)NCC1(O)CCCN(C(=O)CCn2cc(Cl)cn2)CC1 (stereo not given),-0.47%
11,CCOC(=O)C1(O)CCN(C(=O)Nc2ccc(CC)cc2)CC1,0.524%
12,Clc1ccc2cccnc2c1CNC1CCc2ncnn2C1 (stereo not given),3.85%
13,Cc1nc(CNC(=O)c2cc(COc3ccccc3)[nH]n2)n[nH]1,7.31%
14,COCCN(C)c1cnn(C)c(=O)c1Br,-10.9%
15,Cn1ccnc1C1(O)CCN(C(=O)Cc2ccccc2)CC1,13.3%
16,CCn1c(C2CCNCC2)nn(CCn2cncn2)c1=O,3.82%
17,CCN(CC)C(=O)CS(=O)(=O)c1cc(OC)c(OC)cc1C,3.6%
18,CC(C)C(=O)NCCc1nc(-c2ccncc2)n[nH]1,10.7%
19,Cc1nc(C)c(COc2ccc(S(=O)(=O)N(C)C)cc2)s1,4.6%
20,CC(CN1CCOCC1)NC(=O)N1CCCC1 (stereo not given),12.9%
